Pf growth 48h: inhibits P. falciparum growth in the first generation, 48 h; AID 504832; Potency, µM (series often up to 28.7 µM), for inactives: at the top dose activity change, negative = inhibition, usual class: inhibitors; 310,000 compounds, 5.9% hits; P. falciparum luciferase growth in erythrocytes, 48 h; further: potency means the concentration at half of the fitted maximal effect
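First compound was added to culture medium, then infected red cells at 0.1% parasitemia and 2% hematocrit (final). After incubation at 37 C under 5% CO2, luciferase detection reagent was dispensed and light output recorded.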
HCMV inh: human cytomegalovirus inhibition; HFF cells, HCMV-luciferase reporter, 72 h; active compounds read low; activity change, negative = inhibition, % at 57.5 µM; 410,000 compounds, 4.5% hits; AID 1259415; in the data active means activity change below about -60%; inconclusive means no clear call, values can overlap the other calls; inactive means above about -39%
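HFF cells seeded 16 h at 37C, treated with compounds, infected with luciferase-reporter HCMV at MOI 1 PFU/cell; luciferase read at 72 h post infection, normalized to buffer-only and Salinomycin controls.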
Lassa entry inh: inhibitors of Lassa virus binding or cell entry; Lassa virus pseudotype entry inhibition, cell reporter; Potency, µM (doses to about 37.9 µM), without a hit: top-dose activity change, negative = inhibition, hits mostly inhibitors; 300,000 compounds, 1.2% hits; AID 540256; calls by dose curve; tested in HEK293 cells; further: potency means the concentration at half of the fitted maximal effect; nearly all actives have a fitted effect of over 50% in size
HCV inhibitor: HCV inhibition. Huh7.5.1 HCVcc-Cre infection, luciferase reporter, 44 h. Potency, µM (doses to about 41.8 µM), without a hit: top-dose activity change, negative = inhibition, usual class: inhibitors. 340,000 compounds, 3.4% hits. AID 651820; further: potency means the concentration at half of the fitted maximal effect
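Whole-lifecycle infectious HCVcc-Cre system; cells 1,000/well, compound then virus (~0.5 moi) added 4 h after plating, 44 h culture. Luciferase read 15 sec following 15 min substrate incubation, room temp.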
Pf growth 96h: inhibits malaria parasite growth, 96 h. P. falciparum luciferase reporter growth, 96 h. Potency, µM (doses to about 28.7 µM), for inactives: at the top dose activity change, negative = inhibition, most hits filed as inhibitors. 320,000 compounds, 6.9% hits; further: potency means the concentration at half of the fitted maximal effect
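96 h incubation, 37 C, 5% CO2, of luciferase-reporter P. falciparum-infected RBCs (2% hematocrit, 0.05% parasitemia final) with test compounds; endpoint luminescence.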
Marburg entry inh: inhibitors of Marburg virus binding or cell entry | Marburg virus pseudotyped entry inhibition, cell reporter | Potency, µM (titrated, usually from 37.8 µM), for the others: top-dose activity change, negative = inhibition, actives largely listed as inhibitors | 300,000 compounds, 1.8% hits; calls by dose curve; tested in HEK293 cells; further: potency means the concentration at half of the fitted maximal effect
Numbers without * were called inactive; u = inconclusive; x = no result given; [ ] = dose if it differs, or a comment. Rows were chosen to be rich in hits. Some 14% of all compounds tested hit in one or more screens of this group. Unless noted, the call rests on the fitted dose curve; in most records, active means well fitted inhibition curve with a large enough effect; inconclusive means small, poorly fitted or top-dose-only effect, or another doubt; inactive means no such curve, though single readings can be large or run the other way. On the % scale 0 is the no-effect control and ±100 the full control effect.

SMILES	Pf growth 48h	HCMV inh	Lassa entry inh	HCV inhibitor	Pf growth 96h	Marburg entry inh
COC(=O)[C@H]1[C@@H](c2ccccc2)NC(=O)N(CCc2cc(OC)c(OC)c(OC)c2)[C@@H]1C	x	x	x	x	x	-23.7%[14.2 µM]
CCOc1ccc(OCCCC(=O)Nc2cc(S(=O)(=O)N3CCOCC3)ccc2N2CCOCC2)cc1	x	-90.3*	x	u	x	x
CC(=O)n1cc([C@H]2C=C(C(=O)N3CCN(Cc4ccccc4)CC3)O[C@@H](OCc3ccc(CO)cc3)C2)c2ccccc21	u	61.9	x	u	2.94µM*	x
O=C(COc1ccc(S(=O)(=O)NC2CCCC2)cc1)N1CCCCC1	u	-19.8	-28.7%	x	-6.9%	u
CCC(=O)N1c2ccc(S(=O)(=O)CCC(=O)NC3CCCC3)cc2CC1C (stereo not given)	19.1%	8.0	-9.8%	12.8%	65.3%	-9.9%[46.1 µM]
O=C(Nc1nc2ccccc2[nH]1)c1ccccc1OC(F)F	129.4%	79.7	u	-13.2%	200.0%	u
Cc1noc(C)c1COc1ccc(C(=O)Nc2nnc(CC(C)C)s2)cc1	u	-62.3*	x	u	u	x
CN(CC(=O)Nc1ccc(F)cc1)C(=O)c1cc(-c2ccco2)nc2ccccc12	u	-2.9	u	-1.8%	u	-13.6%[46.1 µM]
Clc1nc(NCCc2ccccc2)c2cn[nH]c2n1	x	-61.3*	u	u	x	u
CCNC(=O)[C@@H]1CCCN1C(=O)[C@H](CCCN=C(N)N)NC(=O)[C@H](CC(C)C)NC(=O)[C@@H](Cc1c[nH]c2ccccc12)NC(=O)[C@H](Cc1ccc(O)cc1)NC(=O)[C@H](CO)NC(=O)[C@H](Cc1c[nH]c2ccccc12)NC(=O)[C@H](Cc1cnc[nH]1)NC(=O)[C@@H]1CCC(=O)N1	1.35µM*	x	x	x	1.51µM*	x
c1ccc(C[C@H]2CN=C(Nc3ccccc3)N2CCCC2CCCC2)cc1	u	x	x	-8.5%	u	x
OC(CON=C1c2ccccc2-c2ccccc21)CN1CCNCC1 (stereo not given)	u	-28.5	u	2.51µM*	u	u
COc1ccccc1CNC(=O)CN(C)c1nn2c(=O)cc(C)nc2s1	x	-0.3	-10.8%[46.1 µM]	x	x	-6.4%[46.1 µM]
CC1CCc2c(sc3ncnc(NCCCOC(C)C)c23)C1 (stereo not given)	x	-36.9	-11.3%	10µM*	-9.0%	u
COc1ccc(S(=O)(=O)N2CCCCC2c2cc(C(=O)NCc3cccnc3)no2)cc1 (stereo not given)	x	3.6	x	x	x	x
CC1(C)CC(NC(=O)C(C)(C)Oc2ccc(Cl)cc2)CC(C)(C)N1	8.1%	11.7	-3.2%	-26.6%	29.5%	-21.7%[46.1 µM]
Cc1ccc2nc(-c3ccccn3)cc(C(=O)N3CCN(c4ncccn4)CC3)c2c1	21.8%	-3.2	-1.0%	2.6%	2.62µM*	u
Cc1cc(NC(=O)c2ccc(Cn3nc(C)c(Br)c3C)o2)no1	u	50.0	3.8%	-12.5%	21.3%	12.2%
COc1ccc(N(C)S(=O)(=O)c2cccc(C(=O)Nc3ccc(N4CCOCC4)cc3)c2)cc1	8.28µM*	-31.0	x	u	u	x
CN1OC[C@@H]2CN(C(=O)C(C)(C)C)[C@H](c3ccc(-c4cccnc4)cc3)C[C@@H]21	x	-17.3	x	x	x	x
COc1ccc(-c2nc(C#N)c(NCc3ccccc3Cl)o2)cc1OC	u	-27.7	4.5%	u	0.586µM*	u
COC(=O)CN1C(=O)CSc2ccc(S(=O)(=O)Nc3ccccc3)cc21	x	-22.1	10.9%[46.1 µM]	x	x	x
CCCCC(CC)C(=O)Nc1cc(C(=O)NCc2ccc(C)cc2)ccc1N1CCC2(CC1)CC(c1cccc(Br)c1)=NO2 (stereo not given)	2.33µM*	10.0	x	15.5%	2.08µM*	x
CC1C(=O)N(Cc2cccc(F)c2)c2ccccc2N1C(=O)c1ccccc1 (stereo not given)	u	u	-6.8%	u	u	u
CCCCCN1C(=O)c2cc(OC)ccc2[C@@]2(C(=O)OCC)Cc3cc(Cl)ccc3[C@@H]12	x	-103.4*	x	x	x	x
SMILES	Pf growth 48h	HCMV inh	Lassa entry inh	HCV inhibitor	Pf growth 96h	Marburg entry inh
Cc1cccc(Cn2c(CN3CCCC(C)C3)nc3c2c(=O)n(C)c(=O)n3C)c1 (stereo not given)	x	1.7	13.6%[46.1 µM]	x	x	16.3%[46.1 µM]
CC1CCCC(C)N1CC(O)COc1c(F)cc(Br)cc1F (stereo not given)	10.4µM*	-23.4	-15.4%	-16.2%	u	u
COc1cc(NS(=O)(=O)c2ccc(NC(=O)c3ccc(Cl)cc3Cl)cc2)nc(OC)n1	x	9.1	6.6%[46.1 µM]	x	x	x
O=C(Nc1cc(Sc2ccccn2)cc([N+](=O)[O-])c1)c1ccc([N+](=O)[O-])cc1	13.1µM*	-29.2	u	u	3.29µM*	u
O=c1nccc(N/N=C/c2ccccc2O)[nH]1	9.28µM*	-90.9*	u	u	0.828µM*	5.62µM*
COc1cc(-c2nc(-c3ccccc3)c(-c3cccs3)[nH]2)cc(OC)c1OC	u	21.0	-35.2%	22.4µM*	x	u
COCCCOc1cc(NCc2ccccc2)c2ncn(C(C)C)c2c1	x	-37.1	x	u	x	x
C=CCN(C(=O)CC(NC(C)=O)c1ccccc1)c1nc(-c2ccc(S(C)(=O)=O)cc2)cs1 (stereo not given)	9.28µM*	92.1	u	u	u	-14.5%[46.1 µM]
CC(C)CCSc1nc(N)c(C#N)cc1C#N	11.7µM*	u	-7.4%	u	-10.1%	u
Cc1nn(-c2ccccc2)c2c1C(c1ccncc1)C(C#N)=C(N)O2 (stereo not given)	-14.7%	68.0	-0.4%	6.2%	x	-5.2%[46.1 µM]
Cc1[nH]c2ccccc2c1C(=O)C(=O)NCCC1=CCCCC1	2.94µM*	u	u	0.5%	u	-7.6%
CN(Cc1ccccc1N1CCCC1)C(=O)c1cc2cc(Cl)ccc2o1	u	-6.3	x	11.2µM*	u	x
COc1cccc(CNC(=O)CN2C(=O)N(c3cccc(Cl)c3)S(=O)(=O)c3ccccc32)c1OC	x	u	-2.7%[46.1 µM]	x	x	x
O=C(N/N=C/c1ccc(C(F)(F)F)cc1)c1ccc(O)cc1	12.8%	u	u	u	20.7%	u
COc1ccc(C2CC(c3ccccc3)=NN2c2ccc(S(N)(=O)=O)cc2)cc1 (stereo not given)	13.1µM*	-0.5	u	u	u	u
CC(=O)c1cccc(NS(=O)(=O)c2ccc(NC(=O)N3CCCCC3)cc2)c1	3.6%	-70.8*	u	u	10.4µM*	2.24µM*
CCC(=O)CCC(=O)c1ccc2ccccc2c1	61.9%	51.3	-5.7%	-2.7%	35.2%	u
COc1cc(C(=O)N2CCc3c([nH]c4ccccc34)C2c2ccc(F)cc2)cc(OC)c1OC (stereo not given)	x	28.6	8.91µM*	x	x	x
COc1ccccc1-c1cn[nH]c1-c1ccc(OCc2ccccc2)cc1O	6.57µM*	-25.1	1.3%[46.1 µM]	-19.3%	3.7µM*	u
CCc1nnc2c(N(C)S(=O)(=O)c3ccc(C)cc3)nc3ccccc3n12	-1.2%	-8.0	11.1%[46.1 µM]	5.5%	8.0%	5.2%[46.1 µM]
O=C(O)c1cccc2c1C(=O)c1ccc(-c3ccc(F)cc3F)cc1S2(=O)=O	30.3%	-61.5*	x	1.8%	60.7%	x
O=C(Cc1csc(NC(=O)Nc2cccc(Cl)c2)n1)NCc1ccccn1	30.0%	39.0	-10.0%	u	0.6%	u

Screening results deposited in PubChem by National Center for Advancing Translational Sciences (NCATS).
